Hits are enriched below; roughly 21% of the tested compounds scored in any of these assays.
RORgamma inh = ROR gamma (mouse) transcription inhibition | P51450 | Drosophila S2 Gal4-RORgamma UAS-luciferase reporter, 20 h | Potency, µM (series often up to 53.6 µM), inactives show at the highest dose activity change, negative = inhibition, hits mostly inhibitors | 310,000 compounds, 5.4% hits | AID 2551; also: potency is read from the fitted curve at half-maximal effect; nearly all actives have a fitted effect of over 60% in size
Target sequence (P51450 whole entry, looked up, the tested form may be a part): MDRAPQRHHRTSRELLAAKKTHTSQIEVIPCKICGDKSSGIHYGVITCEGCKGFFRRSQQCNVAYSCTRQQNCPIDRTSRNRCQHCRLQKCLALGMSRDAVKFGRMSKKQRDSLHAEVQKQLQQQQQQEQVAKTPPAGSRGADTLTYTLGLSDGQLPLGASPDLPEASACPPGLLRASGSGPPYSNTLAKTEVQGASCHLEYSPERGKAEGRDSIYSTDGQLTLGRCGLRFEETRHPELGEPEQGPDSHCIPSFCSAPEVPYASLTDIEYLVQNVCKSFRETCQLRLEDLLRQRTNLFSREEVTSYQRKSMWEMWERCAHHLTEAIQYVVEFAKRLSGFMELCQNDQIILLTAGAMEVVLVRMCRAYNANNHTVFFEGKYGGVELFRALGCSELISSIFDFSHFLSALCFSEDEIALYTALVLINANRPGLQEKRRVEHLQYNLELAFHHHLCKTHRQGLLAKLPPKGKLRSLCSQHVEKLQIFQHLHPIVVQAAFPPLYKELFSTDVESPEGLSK
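Luminescence from a UAS-regulated Photinus luciferase reporter in stably transfected Drosophila Schneider cells is measured; decreased signal marks ROR gamma inhibition. Fusion expression is induced by 700 uM copper sulfate for 20 hr.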
ELG1 repair inh = ELG1-dependent DNA repair inhibition. AID 504467. Potency, µM (series often up to 46.1 µM), inactives show top-dose activity change, negative = inhibition, hits mostly inhibitors. HEK293T ELG1-luciferase reporter, luminescence, 16 h; DNA damage induced by 5-fluorouridine. 330,000 compounds, 2.3% hits; also: potency is read from the fitted curve at half-maximal effect; nearly all actives have a fitted effect of over 55% in size
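HEK293T cells expressing luciferase-tagged ELG1 (2,000/well) received 5-Fluorouridine plus compound or DMSO for 16 hr at 37 °C. Luciferase was read by ONE-Glo luminescence after 30 min at room temperature.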
TDP1 cell noCPT = qHTS for Inhibitors of human tyrosyl-DNA phosphodiesterase 1 (TDP1): qHTS in cells in absence of CPT; DT40 Tdp1-/- hTDP1 cells, no CPT, ATP luminescence, 48 h; Potency, µM (top dose mostly 46.2 µM), for inactives: at the highest dose activity change, negative = growth inhibition, usual class: inhibitors; 420,000 compounds, 15% hits; AID 686978, 2013; also: potency is read from the fitted curve at half-maximal effect; nearly all actives have a fitted effect of over 55% in size
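Chicken DT40 Tdp1-/- cells complemented with human TDP1, screened without camptothecin (DMSO vehicle only), 400 cells/well. Compounds pin-transferred, cells incubated at 37 °C for at least 48 hr. Growth read as ATP-dependent luminescence (CellTiter-Glo, 30 min at RT).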
IL-1B inflam inh = inflammasome signaling inhibition, IL-1 beta readout. THP-1 LPS/ATP IL-1B secretion, AlphaLISA, 16 h; stronger effect = lower value. activity change, % at 57.5 µM. 360,000 compounds, 4.7% hits. AID 743279; in the data active = activity change below about -50%; inconclusive = mostly about -30% to -49%
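Secreted IL-1B measured by AlphaLISA bead assay after 16 h compound exposure of THP-1 cells; compounds (final up to 57.5 uM) added 1 h before LPS (250 ng/mL) and ATP (1.25 mM) stimulation; lower signal means less secretion.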
VP16 counter = Gal4-VP16 reporter inhibition counter-screen | Drosophila S2 Gal4-VP16 UAS-luciferase, luminescence, 20 h | Potency, µM (doses to about 53.6 µM), inactives show top-dose activity, negative = inhibition, most hits filed as inhibitors | 310,000 compounds, 3.5% hits;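 also: Gal4-VP16 expression switched on by copper sulfate through the metallothionein promoter; potency is read from the fitted curve at half-maximal effect; nearly all actives have a fitted effect of over 50% in size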
TDP1 cell CPT = DT40-hTDP1 cell growth loss with CPT; chicken DT40 Tdp1-/-;hTDP1 cells + 20 nM CPT, ATP luminescence, 48 h; Potency, µM (highest dose often 46.2 µM), for the others: top-dose activity change, negative = growth inhibition, actives largely listed as inhibitors; 420,000 compounds, 12% hits; also: potency is read from the fitted curve at half-maximal effect; nearly all actives have a fitted effect of over 55% in size
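Chicken DT40 Tdp1-/- cells stably complemented with human TDP1 were seeded at 400 cells/well in medium containing 20 nM camptothecin, exposed to pin-transferred compounds, and grown at 37 °C for at least 48 hr. Viability was read as ATP luminescence.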
* hit, by the source's call; ? = inconclusive; / = no result given; [ ] = another dose, or the depositor's remark. Unless noted, calls follow the shape of the dose curve; as a rule, active = well fitted curve in the direction sought with a large enough effect; inconclusive = small, poorly fitted or top-dose-only effect, or another doubt; inactive = no such curve, though single readings can be large; an effect the other way counts as inactive or inconclusive. % is scaled to controls: 0 for no effect and ±100 for the full control effect.

SMILES	RORgamma inh	ELG1 repair inh	TDP1 cell noCPT	IL-1B inflam inh	VP16 counter	TDP1 cell CPT
COc1ccc(OC)c(NC(=O)C(C)n2c(=O)cc(C)c3c(C)nn(-c4ccccc4)c32)c1 (configuration not stated)	/	/	-4%	/	/	-29%
Cc1ccc2nc(Cl)c3cc(C(=O)NCCCN4CCCC4)sc3c2c1	2%	?	5.8µM*	-20	-12%	5.8µM*
COC(=O)CSc1ncc2c(n1)-c1ccccc1N(Cc1ccccc1C)S2(=O)=O	/	/	-25%	/	/	-28%
O=C(CCCOc1ccccc1)Nc1ccc(Cl)c(S(=O)(=O)N2CCOCC2)c1	/	13µM*	16µM*	?	/	18µM*
C=C(C)C1Cc2c(ccc(C(=O)O)c2O)O1 (configuration not stated)	-11%	/	5%	/	-10%	10%
CCOC(=O)c1ccc(N2C(=O)c3n[nH]c(C)c3C2c2ccc(O)cc2)cc1 (configuration not stated)	22%	-5%	?	15	5%	-20%
CC(=O)N1CCCc2cc(S(=O)(=O)N(C)CC(=O)Nc3ccc(C(C)C)cc3)ccc21	/	/	23µM*	/	/	18µM*
CCCC/C=C/[C@H](c1ccccc1)[C@H](CO)Cc1ccc2ccccc2c1	1%	/	/	/	2%	/
O=C(C[C@H]1C[C@H](C(=O)N2CCCCC2)[C@@]2(CCc3ccccc3)c3[nH]c4cc(-c5ccco5)ccc4c3CCN2C1=O)NCc1cccc(C(F)(F)F)c1	/	-2%	21µM*	-1	/	?
Cc1ccc(S(=O)(=O)N2C[C@@H]3[C@H]4CC[C@H](C4)[C@@H]3[C@@H](C)[C@@H]2c2cccn2Cc2ccccc2)cc1	/	-10%	?	-9	/	-15%
O=c1[nH]c(CCl)nc2cc(-c3ccc(F)cc3)sc12	13µM*	?	4.1µM*	-102*	?	5.2µM*
COc1ccc(CNC(=O)C(c2ccco2)N(C(=O)c2csnn2)c2cccc(C)c2C)cc1 (configuration not stated)	-2%	?	23µM*	-9	5%	?
Cc1cc(C(F)(F)F)nc(SCC(=O)NC2CCCCC2)n1	-11%	0%	0%	-17	8%	-5%
O=C(NCC(=O)N1CCCC(C(F)(F)F)C1)c1cccs1 (configuration not stated)	/	/	-10%	-15	/	-13%
CCn1c(C)c(C(C)=O)c(N2CCCC2)nc1=S	7.9µM*	0%	-1%	-11	1%	0%
COc1ccccc1CNc1ncnc2c1cnn2-c1ccc(C)cc1	/	/	-12%	/	/	-27%
Fc1ccc(CNC(=S)Nc2ccc(Cl)cc2)cc1	7.1µM*	11%	?	-16	16µM*	?
O=C(NC(=Nc1nc2ccccc2o1)NC(=O)c1ccccc1)c1ccccc1	-9%	?	?	-16	22%	29%
COc1cc(C(=O)C(=O)N2CCN(c3ccccc3)CC2)cc2ccccc12	/	/	?	-6	/	?
Cc1ccc(NCC(=O)N/N=C\c2ccc([N+](=O)[O-])o2)cc1	?	?	18µM*	-64*	?	13µM*
COc1ccc(NC(=O)CN2C(=O)NC3(CCCCCCC3)C2=O)cc1	/	11%	-27%	-11	/	-15%
COc1ccc(OC)c(NC(=O)COC(=O)CCNc2ccccc2OC)c1	/	6%	-3%	1	/	3%
COc1ccc(CNC(=O)CSc2ncc3c(n2)-c2cc(Cl)ccc2N(Cc2ccccc2)S3(=O)=O)cc1OC	/	/	12µM*	/	/	15µM*
COC(=O)c1ccc(C(NC(=O)OCc2ccccc2)/C(=C/[C@@H](C)C(=O)NCc2cc(C)on2)c2cccnc2)cc1 (some centres not stated)	17%	/	/	/	-2%	/
COc1cccc(CN(C(=O)c2ccccc2)C2CCS(=O)(=O)C2)c1 (configuration not stated)	-9%	18%	11%	-6	20%	2%
SMILES	RORgamma inh	ELG1 repair inh	TDP1 cell noCPT	IL-1B inflam inh	VP16 counter	TDP1 cell CPT
CC(=O)NN1C(=O)c2ccccc2NC1c1ccccc1O (configuration not stated)	11µM*	-10%	-16%	36	?	7%
COc1ccc(N(C)S(=O)(=O)c2ccc(Cl)c(C(=O)NCCc3ccc(Cl)cc3)c2)cc1	?	?	12µM*	-56*	0%	9.2µM*
COc1ccc(OCC(=O)Nc2ccc(C(=O)OCc3cc(=O)n4nc(C)sc4n3)cc2)cc1	/	/	21µM*	/	/	13µM*
Cn1cccc1-c1nc2ccc(NC(=O)c3cccs3)cc2[nH]1	?	?	16µM*	?	0%	?
COC(=O)CC1(c2ccc(OC)cc2)C(=O)c2ccccc2C1=O	3%	-3%	?	25	2%	2%
CC(C)(C)CN1CCN(Cc2c[nH]c3ccccc23)CC1CCO (configuration not stated)	11%	-7%	8.2µM*	-23	-5%	8.2µM*
CCc1ccc(S(=O)(=O)c2nnn3c2nc(NC2CCCCCC2)c2sccc23)cc1	/	/	16µM*	/	/	?
COc1ccc(-n2ncc3c2ncn2nc(-c4ccc(Cl)cc4Cl)nc32)cc1	/	/	-12%	/	/	13%
COc1cccc(NC(=O)CN(C)C(=O)c2ccccc2-c2nc3ccccc3s2)c1	/	-24%	23µM*	-2	/	?
CC1=CC(=Nc2c(C)n(C)n(-c3ccccc3)c2=O)C=C(C)C1=O	?	?	21µM*	0	?	?
Cc1ccc(O)c(CP(=O)(c2ccccc2)c2ccccc2)c1	6%	-29%	?	-7	1%	?
CCS(=O)(=O)N1Cc2cc(C(=O)N(C)C)nc(-c3cccc(-c4ccc(F)cc4)c3)c2[C@H]1CCO	/	/	-14%	15	/	-7%
O=C(c1ccc(OC2CCN(CCc3ccccc3)CC2)cc1)N1CCC[C@H]1CO	/	0%	1%	-21	/	-11%
CCC(O)(Cc1ccccn1)Cc1ccccn1	/	/	12%	14	/	15%
COc1ccccc1C1Nc2cccc3cccc(c23)N1	?	-3%	21µM*	-24	11%	15µM*
O=C(O)C1CCN(S(=O)(=O)c2ccc(Cl)s2)CC1	/	5%	3%	24	/	-5%
CCN(CC)c1ccc(/C=N/Nc2nc3ccccc3[nH]2)c(O)c1	3.5µM*	?	4.6µM*	-59*	2.8µM*	4.6µM*
